A selection: hits, their analogues and other compounds. The true share with any hit is near 1.1%.
HTR5A ag ctr = counter-screen for OPRM1-OPRD1 agonists: human HTR5A agonism. P47898. HTR5A agonist assay, luminescence, cell-based. activation, % at 9.3 µM. 340,000 tested, 0.61% active; in the data active = activation mostly above about 9.5%, no sharp cut-off; inactive = mostly below about 7.6%;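 note: 0% = cells with vehicle only and 100% = reference agonist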
Target sequence (P47898 whole entry, looked up): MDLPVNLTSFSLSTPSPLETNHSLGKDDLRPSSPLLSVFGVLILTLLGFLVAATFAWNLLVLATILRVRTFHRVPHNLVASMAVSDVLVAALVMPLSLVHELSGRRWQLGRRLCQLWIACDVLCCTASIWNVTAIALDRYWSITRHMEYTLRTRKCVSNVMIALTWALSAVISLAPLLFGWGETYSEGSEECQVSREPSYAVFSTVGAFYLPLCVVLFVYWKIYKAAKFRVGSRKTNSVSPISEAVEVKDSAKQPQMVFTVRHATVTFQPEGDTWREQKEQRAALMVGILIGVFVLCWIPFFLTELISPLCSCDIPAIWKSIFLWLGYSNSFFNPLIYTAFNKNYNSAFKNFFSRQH
HTR5A inv ctr = inverse agonist of human HTR5A in OPRM1-OPRD1 counter-screen; 340,000 tested, 0.083% active; inhibition, % at 9.3 µM; AID 504634; P47898; HTR5A cell line, luminescence, inverse agonism; in the data active = inhibition mostly above about 23%, no sharp cut-off; inactive = mostly below about 18%;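 note: 0% = cells with DMSO and 100% = no-cell wells with DMSO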
MOR-DOR ag-1 = OPRM1-OPRD1 heterodimerization agonism | 340,000 tested, 0.3% active | P35372+P41143 | cells, luminescence | activation, % at 9.3 µM; in the data active = activation above about 18%;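 note: 0% = vehicle-treated cells and 100% = reference agonist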
MOR-DOR inv ag-1 = inverse agonist of human OPRM1-OPRD1 heterodimerization | P35372+P41143 | cell-based MOR-DOR heterodimer luminescence, inverse agonism | 340,000 tested, 0.21% active | inhibition, % at 9.3 µM | AID 504357; in the data active = inhibition above about 22%, passing the limit was not always enough;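 note: 0% = cells with DMSO and 100% = wells without cells with DMSO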
MOR-DOR inv conf = OPRM1-OPRD1 heterodimer inverse agonism, confirmation. shares compounds with MOR-DOR inv ag-1. cells expressing OPRM1/OPRD1 heterodimer, luminescence. inhibition, % at 9.3 µM. 580 tested, 20% active. AID 504900; in the data active = inhibition above about 32%;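 note: 0% = cells with DMSO and 100% = wells lacking cells with DMSO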
HTR5A inv count = inverse agonist of human HTR5A in OPRM1-OPRD1 counter-screen; shares compounds with MOR-DOR inv ag-1; 580 tested, under 10 active; HTR5A-expressing cells, luminescence, inverse agonism; inhibition, % at 9.3 µM;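 note: 0% = cells with DMSO and 100% = no-cell wells with DMSO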
MOR-DOR inv ag-2 = counter-screen for HTR5A inverse agonists: OPRM1-OPRD1 heterodimerization inverse agonism; shares compounds with HTR5A inv ctr; U2OS counter-screen cells, complementation luminescence; inhibition, % at 9.3 µM; 190 tested, under 10 active;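 note: 0% = cells with DMSO and 100% = wells without cells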
HTR5A inv conf = HTR5A (human) inverse agonism, confirmation; shares compounds with HTR5A inv ctr; HTR5A-expressing cells, luminescence; inhibition, % at 9.3 µM; 190 tested, under 10 active; AID 504916;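 note: 0% = cells with DMSO and 100% = no cells with DMSO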
MOR-DOR ag-2 = opioid heterodimer agonism, HTR5A counter-screen; 800 tested, 13% active; activation, % at 9.3 µM; U2OS counter-screen cells, complementation luminescence, 3 h; shares compounds with HTR5A ag ctr; in the data active = activation above about 18%
HTR5A ag confirm = confirmation of human HTR5A agonists | HTR5A agonist cell assay, luminescence | shares compounds with HTR5A ag ctr | activation, % at 9.3 µM | 800 tested, 17% active; in the data active = activation above about 17%;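 note: 0% = cells with vehicle only and 100% = full reference agonist response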
An asterisk follows results filed as active; i = inactive; . = not tested or not shown. Unless noted, the rule behind the calls is not given here.

SMILES | HTR5A ag ctr | HTR5A inv ctr | MOR-DOR ag-1 | MOR-DOR inv ag-1 | MOR-DOR inv ag-2 | HTR5A inv conf | others
CCOc1cc(C(c2c(C)[nH][nH]c2=O)c2c(C)[nH][nH]c2=O)cc([N+](=O)[O-])c1O | -8 | 29* | -8 | 34 | 42* | 15
CCC(C)(C)C1CCC2(CC1)NC(=O)N(CC(=O)NCCc1c[nH]c3ccccc13)C2=O (stereo not drawn) | 19* | -52 | 1 | -4 | . | . | MOR-DOR ag-2=2;HTR5A ag confirm=8
COC(=O)C1=C(C(=O)OC)[C@]2([C@H]3CC=CCN[C@@H](Cc4ccccc4)C(=O)N3Cc3ccccc3)C=C[C@H]1O2 | 0 | 21 | 0 | -1 | . | .
Cc1ccc2ccc(C(Nc3cccc(C(F)(F)F)c3)c3cccnc3)c(O)c2n1 (stereo not drawn) | -32 | 89* | 4 | -24 | -11 | -13
COC(=O)c1ccc(CSc2nnc(NC(=O)C3CCCO3)s2)cc1 (stereo not drawn) | 2 | -4 | -2 | 11 | . | .
CSc1ccccc1OCc1cc(C(=O)N2CCN(Cc3nccn3C)CC2)no1 | 1 | -26 | -1 | 8 | . | .
O=C(NNc1cc(Br)c(O)c(Br)c1)c1ccccc1 | -9 | 12 | -16 | 79* | . | . | MOR-DOR inv conf=75*;HTR5A inv count=22
O=C(OCc1nc2ccccc2s1)c1ccc(Br)o1 | 0 | -2 | 1 | -5 | . | .
CCn1c(N2CCN(C(=O)NC3CCCCC3)CC2)nc2ccccc21 | 24* | -47 | -1 | 3 | . | . | MOR-DOR ag-2=16;HTR5A ag confirm=2
S=C(Nc1ccccc1Cl)NC1CCN(Cc2ccccc2)CC1 | 1 | -22 | 2 | -10 | . | .
Cc1cccc(CN2CCN(Cc3ccc4nonc4c3)CC2CCO)n1 (stereo not drawn) | 2 | -15 | 3 | -13 | . | .
CCN(CC)S(=O)(=O)c1ccc(C(=O)OCCN2C(=O)c3cccc4c(N5CCOCC5)ccc(c34)C2=O)cc1 | 2 | -6 | -4 | 22 | . | .
CC1CCN(c2ccc(S(=O)(=O)NC3=NCCCCC3)cc2[N+](=O)[O-])CC1 | 4 | -12 | -1 | 7 | . | .
CCOc1ccc(S(=O)(=O)Nc2cccc(C(=O)N(C)CC(=O)Nc3ccc(OC)cc3)c2)cc1 | -4 | -13 | -3 | 10 | . | .
O=c1[nH]c(=S)[nH]nc1Cc1ccccc1 | 8 | -21 | -4 | 17 | . | .
COc1cccc(C(C(=O)NC(C)(C)C)N(C(=O)CCC(=O)Nc2cc(C)on2)C(C)(C)C)c1OC (stereo not drawn) | -26 | 91* | 0 | 1 | -6 | 4
NS(=O)(=O)c1ccc(N=Nc2c[nH]c(=O)c(O)c2)cc1 | -9 | 32* | -4 | 19 | 16 | 29
COc1cc(/C=C2/SC(=S)N(Cc3ccccc3)C2=O)ccc1O | -8 | 30* | -2 | 11 | -43 | 36
COc1cccc(CN2CCC(n3nccc3NC(=O)CCCc3ccccc3)CC2)c1O | 3 | 17 | -2 | 10 | . | .
Brc1ccc(NCc2cccc3ccccc23)nc1 | -2 | 22 | 3 | -16 | . | .
O=C(O)CCCNC(=O)/C(=C\c1ccccc1F)NC(=O)c1ccccc1 | -3 | 3 | -3 | 14 | . | .
CC1CC(C)CN(c2ncc3c(n2)CC(c2ccc(Cl)cc2)CC3=O)C1 (stereo not drawn) | -10 | 32* | -1 | 4 | -13 | -9
CCOc1cc(/C=C2/SC(=S)N(CC3CCCO3)C2=O)ccc1O (stereo not drawn) | -11 | 31* | -5 | 21 | -46 | 25
O=C(O)c1nccnc1C(=O)NCCc1c[nH]c2ccccc12 | 16* | -5 | -3 | 18 | . | . | MOR-DOR ag-2=0;HTR5A ag confirm=12
N#CC(C#N)=NNc1ccc([N+](=O)[O-])cc1 | 15* | -15 | -6 | 31* | . | . | MOR-DOR inv conf=9;HTR5A inv count=-11;MOR-DOR ag-2=-1;HTR5A ag confirm=3
SMILES | HTR5A ag ctr | HTR5A inv ctr | MOR-DOR ag-1 | MOR-DOR inv ag-1 | MOR-DOR inv ag-2 | HTR5A inv conf | others
CCN(CC)CCCN(Cc1cc2cc3c(cc2[nH]c1=O)OCO3)C(=S)NCCCN(C)C | 3 | 12 | -1 | 4 | . | .
O=C(CSc1nc2ccccc2[nH]1)N1CCN(c2ccccc2)CC1 | 0 | 28 | 0 | -1 | . | .
CCOC(=O)CCSc1nc(-c2ccc3c(c2)OCO3)cc(C(F)(F)F)c1C#N | 18* | -42 | 2 | -11 | . | . | MOR-DOR ag-2=1;HTR5A ag confirm=5
O=C(CN=C1NS(=O)(=O)c2ccccc21)OCC(=O)c1cc(F)ccc1F | -3 | 11 | -6 | 30* | . | . | MOR-DOR inv conf=7;HTR5A inv count=46*
COc1ccc(CNC(=O)c2ccc3nccnc3c2)cc1 | 19* | -49 | -2 | 10 | . | . | MOR-DOR ag-2=1;HTR5A ag confirm=-1
CCOc1cc(CNc2ccc(O)cc2)cc(Br)c1OCc1ccccc1F | 9 | -25 | 12 | -70 | . | .
COc1cc(C(=O)O)ccc1OCc1ccncc1 | 16* | -1 | -2 | 10 | . | . | MOR-DOR ag-2=0;HTR5A ag confirm=0
Cc1ccccc1C1c2[nH]c3ccccc3c2C[C@H]2C(=O)N(C3CCN(Cc4ccccc4)CC3)CC(=O)N12 (stereo partly drawn) | -9 | 32* | 2 | -11 | -22 | -3
CCC(C)NS(=O)(=O)c1ccc(OCC(=O)NCc2ccc(OC)cc2)cc1 (stereo not drawn) | -3 | -26 | -1 | 3 | . | .
CN(C)CC1CC/C(=C\c2ccc(O)cc2)C1=O (stereo not drawn) | -6 | 24 | -9 | 41* | . | . | MOR-DOR inv conf=i;HTR5A inv count=-26
COc1ccc2nc(NN=C(C)c3ccccn3)cc(C)c2c1 | -4 | 17 | -8 | 39* | . | . | MOR-DOR inv conf=-34;HTR5A inv count=-91
COc1ccc(C2CC(=O)C(C=NCCN3CCN(C(C)=O)CC3)=C(O)C2)cc1 (stereo not drawn) | -4 | -24 | -2 | 12 | . | .
NC(=O)C1(c2ccccc2)CCCN1C(=O)c1ccccc1Br (stereo not drawn) | 0 | 16 | 0 | -2 | . | .
COc1ccc(NS(=O)(=O)c2ccc3ccccc3c2)c2ncccc12 | -5 | 12 | -7 | 39* | . | . | MOR-DOR inv conf=10;HTR5A inv count=-11
CCOC(=O)C1(CCOc2ccccc2)CCN(Cc2ccccc2O)CC1 | -3 | 12 | 1 | -4 | . | .
CCOc1ccc(NC(=O)NC(=O)N(C)S(=O)(=O)c2ccc(C)cc2)cc1 | 0 | 1 | -1 | 6 | . | .
CC(C)c1ccc(NC(=O)CC2Oc3ccccc3NC2=O)cc1 (stereo not drawn) | -1 | 3 | -1 | 6 | . | .
NC(N)=N/N=C/c1ccccc1 | 3 | 20 | -2 | 13 | . | .
